From ChEMBL document CHEMBL4513216, “Probing the Open Global Health Chemical Diversity Library for Multistage-Active Starting Points for Next-Generation Antimalarials” (ACS Infect Dis, 2020) come the findings set out here.

The campaign covered roughly 68,000 compounds. About 2,700 (4%) showed an effect of 50% or more. Shown is part of a subset that was picked to be rich in strong results.

The test system of the assay is Plasmodium berghei. Nature of the assay: Screen against P. berghei liver stage (PbLuc), transformed with Luciferase, at 2uM. The following applies: tested at 2 uM. Format: functional, HepG2.
On to `CCn1ncc(CN2CCc3nc(-c4cccnc4)nc(O)c3C2)c1C`, for which the INHIBITION was found to be 21.14%.
The same measure for `Cc1ccc(CN2CC[C@@H]3[C@@H]2CCN3C(=O)Cc2cccs2)o1`: -45.36%.
Consider `COc1cc(-c2n[nH]c(CC#N)n2)cc(OC)c1OC`, for which the INHIBITION is on record as 16.72%.
In the case of `Fc1ccc(NCc2ncc[nH]2)cc1Br`, the INHIBITION is given as 56.21%.
On to `CC(C)CCN(C)Cn1ncc2cn(-c3ccccc3)nc2c1=O`, for which the INHIBITION is listed as 19.45%.
As for `CN(Cc1ccsc1)C(=O)c1cccc(F)c1`, the INHIBITION amounted to 14.82%.
`CCc1nccn1C1CCCN(C(=O)c2ccc3nncn3c2)C1` (stereo not drawn): the INHIBITION is given as -32.49%.
For `Cc1nc(CN2CC[C@@H]3O[C@@H](C(=O)N4CCOCC4)C[C@@H]32)cs1`, the INHIBITION stood at 34.24%.
Take `CCc1nnc2n1CCN(C(=O)c1cc3ccc(C)cc3[nH]1)C2`: the INHIBITION worked out at 58.05%.
As for `CC(C)c1noc(C(C)N2CCN(Cc3ccsc3)CC2)n1` (stereo not drawn), the figure is 60.31%; as for `CC(C)CN1C[C@@H]2CN(S(=O)(=O)c3cccs3)C[C@@H]2C1=O`, 29.85%.
Turning to `CCN(CC)CCN1CCO[C@H]2[C@@H](OCc3ccccn3)CC[C@@H]21`, the INHIBITION was determined as -31.4%.
As to `COCCCNC1CCCN(c2ccc(C)nn2)C1` (stereo not drawn), the INHIBITION is given as -73.41%.
In the case of `Cn1c(=O)[nH]c2cc(C(=O)OCC(F)F)ccc21`, the INHIBITION was -67.78%.
For the molecule `COc1cc2c(cc1-c1nc3c(cnn3C(C)C3CC3)[nH]1)OCO2` (stereo not drawn), the INHIBITION is given as 67.28%.
`Cc1cc(C)nc(NCc2cc3n(n2)CCCN(C(=O)C2CCC2)C3)n1`: the INHIBITION is -4.53%.
In the case of `O=C(CSc1ccccn1)N1CCN(CCO)[C@@H]2CS(=O)(=O)C[C@@H]21`, the INHIBITION is listed as 67.28%.
The same measure for `O=C(C1CC1)N1CCN2C[C@@H](CO)[C@H](c3ccccc3)[C@H]2C1`: 14.45%; for `CN1CCCCc2c1nc1c(c2N)CCCC1`: 14.11%; for `CCN(Cc1cnn(CC)c1)C(=O)CN1C(=O)CCc2ccccc21`: 21%.
Regarding `COc1cccc(-c2ncc(CN3C[C@H]4CC[C@@H](C3)N(C)C4=O)s2)c1`, the INHIBITION is 38.87%.
As to `O=C(N1CCCC1)N1CCc2onc(COc3cccnc3)c2C1`, the INHIBITION was 11.79%.
With `COc1ccc(-c2nnc(SC(C)C(N)=O)[nH]2)c(OC)c1` (stereo not drawn), the INHIBITION was found to be -61.3%.
The same measure for `Cc1ncc(CNC(C)(C)CO)c2cc(C(=O)c3ccc(Br)cc3)oc12`: 61.06%; for `Cc1ncnc2c1CCN(CC1CCOC1)CC2` (stereo not drawn): 8.73%.
For `COCC(=O)N1C[C@H]2CN(Cc3csc(C)n3)C(=O)[C@H]2C1`, the INHIBITION was -6.13%.
Take `c1cnc(N2C[C@H]3CCN(Cc4ccncc4)C[C@H]3C2)nc1`: the INHIBITION is -20.87%.
As for `CCc1cc(N2CCC(n3cc(C(=O)NC4CC4)nn3)CC2)ncn1`, the INHIBITION worked out at 52.66%.
The same measure for `O=C1NCCN(CC2CCCCC2)C1CC(=O)N1CCc2n[nH]cc2C1` (stereo not drawn): 5.17%.
As to `CN(CCOCC1CC1)C(=O)Nc1ccc([S+](C)[O-])cc1` (stereo not drawn), the INHIBITION is listed as -88.39%.
Turning to `CCc1nnc(CN(CC)C(=O)C2CC(=O)N(C3CC3)C2)o1` (stereo not drawn), the INHIBITION is given as 10.02%.
`Cn1ccnc1CN1CC[C@@H](NS(C)(=O)=O)[C@@H]1Cc1cccnc1`: the INHIBITION came out at -29.46%.
The same measure for `O=C(c1cn(CC(=O)N2CCCC2)c2ccccc12)C1CC1`: 54.29%.
